This excerpt belongs to a sample that is enriched for hits.
Menin-MLL FL inh: qHTS Assay for Inhibitors Targeting the Menin-MLL Interaction in MLL Related Leukemias: Competition With Fluorescein Labeled MLL-derived Peptide. Fluorescence polarization, fluorescein-MLL peptide displacement from menin. FP activity change, % at 61.4 µM. 290,000 tested, under 10 active. AID 1766, 2009; active = well fitted curve in the direction sought with a large enough effect in the polarisation, not every such curve was filed as active; inconclusive = small, poorly fitted or top-dose-only effect, or effect the other way, or a change in a side signal; inactive = no such curve, though single readings can be large or run the other way; the % refers to the polarisation
p53 reactivator: qHTS assay for re-activators of p53 using a Luc reporter. H1299 p53-A138V BP100-luciferase reporter, luminescence, 24 h. Potency, µM (titrated, usually from 92.2 µM), hits mostly activators. actives 0.063% (n = 320,000). AID 504706, 2011; active = well fitted activation curve with a large enough effect; inconclusive = small, poorly fitted or top-dose-only effect; inactive = no such curve, though single readings can be large or run the other way; note: nearly all actives have a fitted effect of over 45% in size
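p53-null H1299 cells stably carrying temperature-sensitive p53-A138V and a BP100-luciferase reporter were pinned with compounds (4-point, 1:5 series) and held 24 hrs at 37 deg C. Luminescence was read 10 min after detection reagent.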
CXXC DNA block: qHTS Fluorescence Polarization Assay for Inhibitors of MLL CXXC domain - DNA interaction; Potency, µM (highest dose often 115 µM), hits mostly inhibitors; actives 0.037% (n = 290,000); MLL-CXXC / FITC-HOXA9 DNA fluorescence polarization; Histone-lysine N-methyltransferase 2A (Homo sapiens), Q03164; active = well fitted inhibition curve with a large enough effect in the polarisation, with a control signal flat, not every such curve was filed as active; inconclusive = small, poorly fitted or top-dose-only effect, or effect the other way, or a change in a side signal; inactive = no such curve, though single readings can be large or run the other way; the % refers to the polarisation
Target sequence (Q03164 whole entry, looked up, the tested form may be a part): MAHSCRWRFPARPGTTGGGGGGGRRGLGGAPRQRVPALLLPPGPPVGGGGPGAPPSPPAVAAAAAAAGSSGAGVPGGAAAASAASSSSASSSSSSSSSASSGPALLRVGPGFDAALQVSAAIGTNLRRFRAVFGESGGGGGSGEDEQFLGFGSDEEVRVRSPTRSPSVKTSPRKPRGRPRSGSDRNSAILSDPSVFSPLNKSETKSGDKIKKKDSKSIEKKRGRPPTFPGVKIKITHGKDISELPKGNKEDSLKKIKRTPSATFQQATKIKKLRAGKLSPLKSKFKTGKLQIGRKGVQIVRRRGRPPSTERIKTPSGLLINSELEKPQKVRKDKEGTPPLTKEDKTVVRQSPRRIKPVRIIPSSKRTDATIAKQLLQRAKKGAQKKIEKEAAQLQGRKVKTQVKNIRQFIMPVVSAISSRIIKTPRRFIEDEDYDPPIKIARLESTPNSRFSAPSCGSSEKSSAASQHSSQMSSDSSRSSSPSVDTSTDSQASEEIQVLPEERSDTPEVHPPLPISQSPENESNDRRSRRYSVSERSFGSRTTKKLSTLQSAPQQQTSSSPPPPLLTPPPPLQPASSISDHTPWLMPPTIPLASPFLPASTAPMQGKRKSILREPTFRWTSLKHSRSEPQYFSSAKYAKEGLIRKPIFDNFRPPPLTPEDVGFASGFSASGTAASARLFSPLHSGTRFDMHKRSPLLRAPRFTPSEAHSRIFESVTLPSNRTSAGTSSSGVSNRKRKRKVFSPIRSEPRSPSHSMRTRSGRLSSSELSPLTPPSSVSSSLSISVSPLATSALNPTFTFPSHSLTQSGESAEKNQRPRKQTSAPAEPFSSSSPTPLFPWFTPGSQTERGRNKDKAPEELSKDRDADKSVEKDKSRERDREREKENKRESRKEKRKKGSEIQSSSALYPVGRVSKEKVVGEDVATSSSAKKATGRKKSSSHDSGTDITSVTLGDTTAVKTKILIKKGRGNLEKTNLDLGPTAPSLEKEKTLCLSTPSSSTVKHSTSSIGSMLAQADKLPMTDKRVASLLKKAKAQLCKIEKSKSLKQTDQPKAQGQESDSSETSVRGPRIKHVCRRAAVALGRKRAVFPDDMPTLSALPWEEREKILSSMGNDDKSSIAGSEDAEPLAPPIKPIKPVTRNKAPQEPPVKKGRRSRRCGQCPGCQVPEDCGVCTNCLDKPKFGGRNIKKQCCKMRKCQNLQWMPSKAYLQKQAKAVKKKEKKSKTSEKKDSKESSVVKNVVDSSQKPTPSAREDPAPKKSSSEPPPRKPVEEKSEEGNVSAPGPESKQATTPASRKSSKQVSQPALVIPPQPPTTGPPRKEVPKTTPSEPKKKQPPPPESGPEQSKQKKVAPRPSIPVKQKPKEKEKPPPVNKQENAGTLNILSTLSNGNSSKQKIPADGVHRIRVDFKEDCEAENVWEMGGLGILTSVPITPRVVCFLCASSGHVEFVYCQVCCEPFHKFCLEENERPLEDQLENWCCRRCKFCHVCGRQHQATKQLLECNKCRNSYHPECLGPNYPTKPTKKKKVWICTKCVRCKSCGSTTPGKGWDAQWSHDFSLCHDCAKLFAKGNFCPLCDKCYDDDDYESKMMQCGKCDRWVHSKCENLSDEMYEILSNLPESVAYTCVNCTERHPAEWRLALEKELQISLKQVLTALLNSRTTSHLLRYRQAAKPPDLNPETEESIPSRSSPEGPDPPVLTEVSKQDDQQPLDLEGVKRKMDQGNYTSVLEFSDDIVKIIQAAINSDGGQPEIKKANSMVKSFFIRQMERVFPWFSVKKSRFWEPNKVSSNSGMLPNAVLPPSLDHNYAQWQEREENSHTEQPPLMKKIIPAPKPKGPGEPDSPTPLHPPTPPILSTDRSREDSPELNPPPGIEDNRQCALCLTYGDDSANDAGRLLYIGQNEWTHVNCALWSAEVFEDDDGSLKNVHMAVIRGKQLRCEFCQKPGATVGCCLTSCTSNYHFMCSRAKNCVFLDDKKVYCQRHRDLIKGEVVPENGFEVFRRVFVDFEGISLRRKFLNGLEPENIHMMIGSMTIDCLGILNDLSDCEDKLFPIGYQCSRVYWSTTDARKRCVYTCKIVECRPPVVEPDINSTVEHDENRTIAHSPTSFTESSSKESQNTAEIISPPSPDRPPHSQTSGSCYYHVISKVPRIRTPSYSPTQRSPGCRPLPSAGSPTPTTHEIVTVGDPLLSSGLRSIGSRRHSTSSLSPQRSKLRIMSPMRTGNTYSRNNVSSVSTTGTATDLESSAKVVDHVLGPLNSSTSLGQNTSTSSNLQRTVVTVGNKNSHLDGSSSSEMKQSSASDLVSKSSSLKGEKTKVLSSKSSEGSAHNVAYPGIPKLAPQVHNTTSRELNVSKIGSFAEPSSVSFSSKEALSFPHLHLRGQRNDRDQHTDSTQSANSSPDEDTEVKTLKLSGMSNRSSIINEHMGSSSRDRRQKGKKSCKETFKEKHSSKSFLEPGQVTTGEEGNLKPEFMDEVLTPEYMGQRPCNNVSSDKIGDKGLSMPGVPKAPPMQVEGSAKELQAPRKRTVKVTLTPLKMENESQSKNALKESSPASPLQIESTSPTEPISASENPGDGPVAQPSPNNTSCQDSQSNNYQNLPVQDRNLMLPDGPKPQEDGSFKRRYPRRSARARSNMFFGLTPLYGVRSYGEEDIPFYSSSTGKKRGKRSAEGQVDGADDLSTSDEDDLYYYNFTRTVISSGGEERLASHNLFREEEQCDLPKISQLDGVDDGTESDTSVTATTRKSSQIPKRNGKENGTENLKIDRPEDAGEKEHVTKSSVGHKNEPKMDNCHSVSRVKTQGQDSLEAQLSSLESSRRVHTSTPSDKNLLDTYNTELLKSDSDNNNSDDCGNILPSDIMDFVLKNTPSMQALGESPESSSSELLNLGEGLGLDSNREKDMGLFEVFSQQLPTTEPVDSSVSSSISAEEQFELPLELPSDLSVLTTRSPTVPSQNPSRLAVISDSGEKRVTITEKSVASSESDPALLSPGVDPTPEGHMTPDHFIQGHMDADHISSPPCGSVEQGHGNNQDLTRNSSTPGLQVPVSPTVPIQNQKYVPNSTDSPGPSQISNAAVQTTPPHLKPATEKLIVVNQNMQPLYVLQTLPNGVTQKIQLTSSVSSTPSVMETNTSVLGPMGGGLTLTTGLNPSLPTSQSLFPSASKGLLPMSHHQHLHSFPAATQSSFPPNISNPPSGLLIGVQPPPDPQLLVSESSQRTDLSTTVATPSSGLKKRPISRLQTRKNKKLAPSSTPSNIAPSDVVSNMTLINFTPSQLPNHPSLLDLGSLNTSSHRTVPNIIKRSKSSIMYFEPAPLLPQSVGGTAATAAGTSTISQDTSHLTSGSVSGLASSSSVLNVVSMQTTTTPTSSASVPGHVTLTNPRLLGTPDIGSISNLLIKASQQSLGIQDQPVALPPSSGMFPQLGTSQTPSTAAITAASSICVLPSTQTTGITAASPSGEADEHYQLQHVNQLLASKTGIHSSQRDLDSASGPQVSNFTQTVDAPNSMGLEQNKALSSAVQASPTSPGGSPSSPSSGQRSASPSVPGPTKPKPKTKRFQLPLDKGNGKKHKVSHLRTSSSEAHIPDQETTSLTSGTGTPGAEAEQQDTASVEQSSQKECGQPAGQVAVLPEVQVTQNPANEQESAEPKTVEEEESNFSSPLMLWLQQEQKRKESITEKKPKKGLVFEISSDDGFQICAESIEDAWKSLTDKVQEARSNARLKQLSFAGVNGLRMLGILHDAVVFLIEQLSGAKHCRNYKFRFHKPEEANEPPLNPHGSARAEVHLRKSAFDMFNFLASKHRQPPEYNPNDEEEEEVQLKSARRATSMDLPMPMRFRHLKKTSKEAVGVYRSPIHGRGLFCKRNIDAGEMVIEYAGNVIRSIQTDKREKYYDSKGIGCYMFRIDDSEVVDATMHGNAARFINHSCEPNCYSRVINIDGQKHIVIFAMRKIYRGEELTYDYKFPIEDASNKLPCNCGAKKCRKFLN
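Steps: dispense CXXC domain solution (7 uM) → pin compounds or unlabeled HOX-A9 DNA control → 5 min ambient → add FLSN-HOX-A9 solution (50 nM) → spin → 30 min ambient → fluorescence polarization. Tris pH 7.5/NaCl/DTT/BSA buffer.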
Menin MLL FP TR: qHTS Assay for Inhibitors Targeting the Menin-MLL Interaction in MLL Related Leukemias: Competition With Texas Red Labeled MLL-derived Mutant Peptide | Potency, µM (highest dose often 61.6 µM), hits mostly inhibitors | Menin + Texas Red MLL mutant peptide, fluorescence polarization | O00255 | actives 0.23% (n = 270,000); active = well fitted inhibition curve with a large enough effect in the polarisation, with a control signal flat, not every such curve was filed as active; inconclusive = small, poorly fitted or top-dose-only effect, or effect the other way, or a change in a side signal; inactive = no such curve, though single readings can be large or run the other way; the % refers to the polarisation
ClpP mod: qHTS Assay for Activators of ClpP | ATP-dependent Clp protease proteolytic subunit (Bacillus subtilis (strain 168)), P80244 | purified B. subtilis ClpP, FRET peptide cleavage, 20 min | Potency, µM (titrated, usually from 57.5 µM) | actives 1.9% (n = 340,000) | AID 651965, 2013; active = well fitted falling curve with a large enough effect; inconclusive = small, poorly fitted or top-dose-only effect; inactive = no such curve, though single readings can be large or run the other way; note: the source files actives as falling curves though it sought activators and does not explain the sign; nearly all actives have a fitted effect of over 65% in size
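Buffer: 100 mM Tris/HCl pH8, 100 mM KCl, 0.05% low protease BSA, 2.5% glycerol, 0.01% Tween-20. ClpP 10 microg/mL final; 20 min RT; delta FRET normalized to ADEP and DMSO controls.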
Large screens that a line does not name were inactive.

NC(=O)COc1ccc(/C=N\NC(=O)c2ccc(-c3ccccc3)cc2)cc1	ClpP mod 10µM (no result: Menin-MLL FL inh, Menin MLL FP TR)
Cc1ccc(C(=O)Nc2ccccc2C(=O)NCC2CCCO2)cc1 (stereo not given)	none
N#CC1=C(N)CCC1	none (no result: Menin-MLL FL inh, p53 reactivator, CXXC DNA block, Menin MLL FP TR)
Cn1c(=O)c2nc(-c3ccccc3)oc2c2ccccc21	ClpP mod 11.2µM
CC(=O)c1ccc(OCC(O)CN2CCN(S(=O)(=O)c3c(C)cc(C)cc3C)CC2)cc1 (stereo not given)	Menin MLL FP TR inconclusive, ClpP mod 20µM
O=C(c1cccn2c(=O)c3ccccc3nc12)N1CCN(Cc2ccc3c(c2)OCO3)CC1	ClpP mod inconclusive
O=C(CCCCCn1c(=O)[nH]c2ccccc2c1=O)NCc1ccccc1	none (no result: Menin-MLL FL inh, p53 reactivator, CXXC DNA block, Menin MLL FP TR)
CN1CCN(c2c(F)cc3c(=O)c(C(=O)O)cn4c3c2SCC4)CC1	ClpP mod 28.2µM
Cc1c(Cl)cccc1NS(=O)(=O)c1ccc(-c2cnc(C3CC3)o2)cc1	none (no result: Menin-MLL FL inh, p53 reactivator, CXXC DNA block, Menin MLL FP TR)
COc1ccc(CC(=O)N2CCN(c3ccc(C4=NNC(=O)CC4C)cc3)CC2)cc1 (stereo not given)	ClpP mod 28.2µM
CC(C)(C)n1nnnc1C(c1cc2cc3c(cc2[nH]c1=O)OCO3)N1CCN(c2ccccc2)CC1 (stereo not given)	ClpP mod 22.4µM
Cc1cccnc1NCC(O)COc1ccccc1 (stereo not given)	ClpP mod 28.2µM
O=C(Nc1ccc(Br)cn1)c1cccc(-c2cc3ccccc3oc2=O)c1	p53 reactivator inconclusive, ClpP mod 14.1µM
CC1CC=CC2C1C(=O)N(Cc1ccccc1)C2c1ccc(F)c(Br)c1 (stereo not given)	Menin MLL FP TR inconclusive (no result: p53 reactivator, CXXC DNA block, ClpP mod)
O=C(CBr)c1ccc(Oc2ccc(C(=O)C[n+]3ccccc3Cl)cc2)cc1	none (no result: Menin-MLL FL inh, p53 reactivator, CXXC DNA block, Menin MLL FP TR)
Oc1ccc(-c2cn3cc(C(F)(F)F)ccc3n2)cc1	p53 reactivator inconclusive, ClpP mod 28.2µM
O=C(O)c1cccc(NC(=O)c2ccc3c(c2)C(=O)N(c2ccccc2)C3=O)c1	ClpP mod 8.91µM
CCN(N=O)c1ccc(/C=C2\C=Cc3ccccc32)cc1	none (no result: Menin-MLL FL inh, p53 reactivator, CXXC DNA block, Menin MLL FP TR)
CN(C)c1cccc(C(=O)n2cc(C(=O)c3cc(F)ccc3O)cn2)c1	none
O=C(C[n+]1c(Cl)ccc2ccccc21)c1ccc2ccccc2c1	none (no result: Menin-MLL FL inh, p53 reactivator, CXXC DNA block, Menin MLL FP TR)
O=C(c1cnc2ccc(Cl)cc2c1Cl)N1CCOCC1	none
COC(=O)CCC(=O)OC1(C)C(=O)C=C2C=C(C3CC3)N(c3ccc(OC)cc3)C=C2C1=O (stereo not given)	none (no result: p53 reactivator, CXXC DNA block, ClpP mod)
O=c1c2ccccc2[nH]c(=S)n1Cc1ccccc1	Menin MLL FP TR inconclusive (no result: ClpP mod)
CCOC(=O)c1nnn(-c2nonc2-n2cccc2)c1-c1cccc([N+](=O)[O-])c1	ClpP mod 28.2µM
CC12C=C(/C=C/c3ccc(Br)cc3)C(C)(C1)C(c1ccc(Br)cc1)CC2=O (stereo not given)	none (no result: p53 reactivator, CXXC DNA block, ClpP mod)
O=C(c1ccc2nc3ccc(Cl)cc3c(=O)n2c1)N1CCOCC1	ClpP mod 15.8µM
COC(=O)c1cc(C#N)c(NCc2ccccc2)nc1C	ClpP mod 31.6µM
CCN1CCc2c(C#N)c(N3CCCCC3)nc(N3CCOCC3)c2C1	Menin-MLL FL inh inconclusive, ClpP mod 8.91µM
CCc1ccc(-c2cc(C(=O)N/N=C/c3ccccn3)[nH]n2)cc1	none (no result: ClpP mod)
Cc1ccc(C2=NOC(=O)/C2=C\C=C\c2ccccc2)cc1	Menin-MLL FL inh inconclusive, Menin MLL FP TR inconclusive, ClpP mod 31.6µM
CCN(CC)CCN1C(=O)c2ccccc2NC1c1ccc(F)cc1 (stereo not given)	ClpP mod 31.6µM
COC(=O)C(C(=O)OC)C1c2ccccc2C=C(C)N1C(=O)OC (stereo not given)	none (no result: p53 reactivator, CXXC DNA block, ClpP mod)
O=C(C[n+]1ccc(-c2nnc3n2CCC3)cc1)c1ccc(Cl)c(Cl)c1	ClpP mod 28µM
CC[C@H](C)[C@H](NC(=O)[C@H](C)NC(=O)CNC(=O)[C@H](CCCCN)NC(=O)[C@H](CC(N)=O)NC(=O)[C@H](CO)NC(=O)CN)C(=O)N[C@H](C(=O)NCC(=O)N[C@@H](CC(C)C)C(=O)N[C@@H](CCSC)C(=O)O)[C@@H](C)CC	none (no result: p53 reactivator, CXXC DNA block, ClpP mod)
CC(C)NCC(O)Cn1c2c(c3ccccc31)CCc1c-2cnn1-c1ccccc1 (stereo not given)	Menin MLL FP TR inconclusive, ClpP mod 8.91µM

Screens deposited in PubChem by National Center for Advancing Translational Sciences (NCATS).
